Results on 17 molecules are retold here after PubChem BioAssay.

Records with an inconclusive call do not appear. A number with no mark means an inactive call. No stated cut-off is given here; in the data, active means percent of DMSO control GFP below about 86%; inactive means the rest, inconclusive results apart.

This assay is described as follows: rapamycin-like changes in RPL19A-GFP expression – cell-based, S. cerevisiae, multiplex flow cytometry, primary screen (AID 1862).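 Further: lower values mimic rapamycin by blocking the RPL19A rise seen in DMSO cells.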 Conditions: S. cerevisiae RPL19A-GFP strain, flow cytometry fluorescence, 3 h; at 10 µM; stronger effect = lower value.
On to `CN1C[C@H](CNC(=O)OCc2ccccc2)C[C@@H]2c3cccc4c3c(cn4C)C[C@H]21`, for which the percent of DMSO control GFP was 103%. For `C[N+]1(C)C2CCC1CC(OC(=O)C(CO)c1ccccc1)C2` (configuration not stated) the value was 106%; for `CCC1(c2ccccc2)C(=O)N(COC)C(=O)N(COC)C1=O`, 102%; for `CCn1c(O)c(C(=O)CC2NCCc3ccccc32)c(=O)n(CC)c1=S` (configuration not stated), 95.2%. In the case of `NC(=O)CN1CCCC1=O`, the percent of DMSO control GFP is 95%.

As to `Cc1ccsc1C(=O)C1CCCN(Cc2cc3ccccc3o2)C1` (configuration not stated), the percent of DMSO control GFP is 102%. Regarding `CN1C2CCC1CC(OC(=O)c1ccc(Cl)cc1)C2` (configuration not stated), the percent of DMSO control GFP is 99.9%. Then `Cn1c(O)c(C=NCCc2c[nH]c3ccccc23)c(=O)n(C)c1=O`, with 100%.

Regarding `CC12CN3CC(C)(CN(C1)C3c1cccs1)C2=O` (configuration not stated), the percent of DMSO control GFP is 101%. For `[N-]=[N+]=CC(=O)OC[C@H](N)C(=O)O` the value was 102%; for `COP(=O)(OC)C(O)C(Cl)(Cl)Cl` (configuration not stated), 103%; for `CC(C)[N+](C)(CCC(C(N)=O)(c1ccccc1)c1ccccc1)C(C)C`, 105%.

Take `C[C@@]1(CO)[C@H](O)CC[C@@]2(C)[C@H]1CC[C@H]1C[C@@H]3C[C@@]12CC[C@]3(O)CO`: the percent of DMSO control GFP is 105%. For `O=C1CCCC2=C1C(c1cccnc1)Nc1ccccc1N2` (configuration not stated) the value was 105%; for `O=c1[nH]c(=S)n(-c2ccccc2)c(O)c1/C=N/N1CCCCC1c1cccnc1` (configuration not stated), 101%; for `Clc1ccc(C2NCCc3[nH]cnc32)cc1` (configuration not stated), 104%.

`Cc1ccc(-n2c(C)cc(/C=C3/C(=O)NC(=O)N(C)C3=O)c2C)cc1`: the percent of DMSO control GFP is 103%.
